# Screening data: PubChem BioAssay, several laboratories
# PfM18AAP inh – blocks P. falciparum M18 aspartyl aminopeptidase | recombinant PfM18AAP, H-Glu-NHMec fluorogenic cleavage | hit rate 1.2% among 290,000 | AID 1822 | inhibition, % at 7.35 µM;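 active means inhibition above the campaign mean inhibition over all tested compounds plus 3 SD, cut at about 28% in these data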;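 further: 0% = plate median of test compound wells and 100% = 2 mM ZnCl2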
# Mot1-301 SUMO – blocks SUMOylation pathway, rescuing yeast Mot1-301 growth. S. cerevisiae Mot1-301 growth rescue, ATP luminescence, 38.5C; percent above DMSO median, 100 means doubled. growth rescue, % at 18.8 µM. hit rate 1% among 320,000. AID 2716;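 active means every valid replicate shows activation above 250% relative to neutral control wells; inactive means the rest, any valid replicate at or below 250%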;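 further: OY570 slx delta 5 strain wells were the positive control but not used for scaling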
# HIF activator – HIF pathway transcriptional activation; U2OS HRE-luciferase reporter, luminescence; normalized: DMSO 0%, desferrioxamine 100%; activation, % at 7.5 µM (by protocol); hit rate 0.32% among 300,000; AID 1910;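 active means mean activation of at least 10% of the iron chelator positive control signal, with at least half of replicates also reaching 10%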
# ALR H2O2 inh – human ALR oxidase inhibition via reduced H2O2. P55789. AID 485317. inhibition, % (concentration not given with the values). purified ALR, DTT oxidation, H2O2 HRP-luminol luminescence. hit rate 3.8% among 290,000;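 active means mean replicate inhibition above about 79%, with every replicate also reaching it, limit read from the data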
# Target sequence (P55789 whole entry, looked up): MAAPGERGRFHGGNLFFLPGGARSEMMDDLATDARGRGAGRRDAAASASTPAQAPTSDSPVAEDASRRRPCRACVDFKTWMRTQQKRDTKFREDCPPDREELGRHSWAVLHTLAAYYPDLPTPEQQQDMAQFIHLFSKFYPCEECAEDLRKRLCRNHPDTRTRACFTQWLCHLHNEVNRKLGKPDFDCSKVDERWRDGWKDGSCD
# Starred values were filed as active, the others as inactive; . = no result given. Most compounds without a hit are left out; they make up all but 5.3% or so of the library.
SMILES,PfM18AAP inh,Mot1-301 SUMO,HIF activator,ALR H2O2 inh
O=C(CSc1nc2ccc(Cl)cc2[nH]1)c1cccs1,2.1,-11.9,3.5,3.2
COc1ccccc1-c1nc2ccc(Cl)cc2c(=O)n1O,-6.0,4.9,0.9,-0.1
Cc1ccc2nc(SCC(=O)N/N=C/c3ccc(C(=O)O)cc3)cc(C)c2c1,7.5,13.0,0.0,97.8*
CC(=O)OCC1=C(C(=O)O)N2C(=O)C(NC(=O)c3ccc(COc4ccc(Cl)cc4)o3)C2SC1 (centres undefined),16.9,-4.5,-0.5,2.6
COc1ccc(/C=C/C(=O)NC(=S)Nc2cc([N+](=O)[O-])ccc2O)cc1OC,-0.5,357.9,-0.4,4.3
COc1cc(C(=O)Nc2sc(C)c(C)c2C(=O)O)cc(OC)c1OC,-13.6,-7.4,165.0*,-9.0
O=C1C2C3C=CC(C3)C2C(=O)N1CNc1ccc(O)cc1 (centres undefined),.,-8.1,-0.6,99.1*
Cc1cc2c(cc1C)CSC(c1ccccc1O)SC2,9.9,272.6*,0.2,31.7
CC(=O)NC1C(=O)N(CCN2CCOCC2)c2ccc(Br)cc21 (centres undefined),30.2*,-21.1,0.4,.
Cc1cccc(NC(=O)/C(C#N)=C/c2ccc[nH]2)c1C,3.4,-5.5,2.6,-0.1
CN(CC(=O)Nc1c(Cl)cccc1Cl)C(=O)Cc1ccc2c(c1)CCC2,.,-2.8,-1.9,4.6
O=C1CCCC2=C1C(c1ccccc1O)C1=C(CCCC1=O)O2,23.4,.,-0.2,5.9
CN=c1scc(C)n1/N=C/c1ccc(O)cc1O,15.6,-2.3,0.9,98.6*
CCN1CCSc2ccc(C(=O)NCc3cccc(F)c3)cc21,4.2,25.3,0.9,98.6*
O=C(CSc1nnc(CNC(=O)c2c(F)cccc2Cl)o1)Nc1ccc2c(c1)OCCO2,-2.7,247.5,-0.6,98.8*
COc1ccc2[nH]cc(CCNC(=O)Cc3ccc(Cl)cc3)c2c1,-1.3,-2.4,-0.3,6.4
CCOc1ccc(N/C(=C(/C(Cl)=C(Cl)Cl)[N+](=O)[O-])n2cncn2)cc1,78.1*,1.0,0.0,-74.2
Nc1ccc2c(c1)COc1ccccc1O2,-0.5,-4.7,1.9,99.1*
CCOC(=O)c1cc(-c2ccccc2C)nn1CC1CC(c2cccnc2)=NO1 (centres undefined),.,-21.2,.,-4.4
N/C(=N\OC(=O)CCC1CCCC1)c1cccc([N+](=O)[O-])c1,0.5,1.9,0.4,-5.3
COc1ccc(C)cc1NC(=O)C1CCCN(S(=O)(=O)c2ccc3c(c2)CCCN3C(C)=O)C1 (centres undefined),4.8,-0.5,-0.3,-3.2
CCOC(=O)CNC(=S)SC,-0.3,-16.8,-0.5,0.8
CC(=O)Nc1nc(-c2ccc3c(c2)CC(C)N3C(=O)C2CC2)c(C)s1 (centres undefined),2.1,-11.8,5.4,98.7*
O=C(c1cccnc1)n1nc(NCc2ccccc2)nc1NCc1ccccc1,28.2*,2.0,0.2,-2.1
O=c1cc(CO)oc(C(Nc2ccccn2)c2ccc(F)cc2)c1O (centres undefined),2.3,-20.9,-0.1,97.7*
SMILES,PfM18AAP inh,Mot1-301 SUMO,HIF activator,ALR H2O2 inh
CC1(C)CC2CC(C)(CN2Cc2c(O)ccc3ccccc23)C1 (centres undefined),-2.2,-29.9,0.5,94.6*
COc1cc2c(cc1OC)C(COc1ccccc1OC)N(C(C)=O)CC2 (centres undefined),3.0,186.9,-3.1,.
CCOC(=O)C1CCN(Cc2cnc(Oc3ccc(N)cc3)s2)CC1,-3.2,84.1,0.8,97.8*
CCN(CC)CC#CCC(C)(c1ccccc1)c1ccccc1,-3.1,61.8,-0.2,-1.8
O=C(Nc1sc2c(c1C(=O)O)CCCC2)c1cccc(Cl)c1,1.0,200.8,-9.2,52.6
CN(C(=O)CSc1nc(-c2ccc(C(C)(C)C)cc2)c(C#N)c(=O)[nH]1)C1CCCCC1,-6.6,-14.3,0.6,92.8*
CCC1CCCCN1S(=O)(=O)c1ccc(C(=O)Nc2nnc(C3=COCCO3)o2)cc1 (centres undefined),3.4,-0.4,0.0,95.2*
